This is part of a sample that, as a whole, favours compounds with a hit. Of some 83,000 tested, about 20% had one in any assay.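 Each cell line was grown in a 96-well plate and treated with one concentration of compound for 48 hours. Values below 10 were considered active.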 A number with no mark means an inactive call. The source made the active and inactive calls.
Each compound was assayed on MDA-MB-468 breast (assay: NCI-60 one-dose screen, 48 h (100 = growth as untreated, 0 = no growth, -100 = all killed)). Conditions: 10 µM unless noted.

| Structure (SMILES) | growth |
| --- | --- |
| CC(C)CCC[C@@H](C)C1CCC2C3CCC4=C/C(=N/OCCN(C)C)CC[C@]4(C)C3CC[C@@]21C (some centres undefined) | 87.3% |
| COc1cc(/C=C/C(=O)c2ccc(Cl)cc2)cc(CN2CCCCC2)c1O | 93.2% |
| COc1ccc(-c2ccc(NC(=O)Nc3ccc(Cl)c(C(F)(F)F)c3)c(C)n2)cc1 | 38.5% |
| COc1cccc(-c2cc(-c3cccc(NS(C)(=O)=O)c3)nc(N)c2C#N)c1O | 2.89% (active) |
| CCC(=O)N1C/C(=C/c2ccc(Br)cc2)C(=O)/C(=C/c2ccc(Br)cc2)C1 | -91.5% (active) |
| O=C(N/N=C/[C@H](O)[C@H](O)[C@H](O)CO)c1ccc(NC(=O)c2cccnc2)cc1 | 113% |
| CCOc1ccncc1[N+](=O)[O-] | 104% |
| CCC(=C(c1ccc(OCCN(C)C)cc1)c1ccc(OCCN(C)C)cc1)c1ccc(Cl)cc1 | -82.8% (active) |
| COc1cccc(NC(=O)c2sc3nc4c(cc3c2N)CN(Cc2ccccc2)CC4)c1 | 64.4% |
| Cn1cnc([N+](=O)[O-])c1/C=C1\Oc2ccc(Br)cc2C1=O | 80.9% |
| C=CCn1cc(-c2nc3ccccc3s2)c2cc(-c3ccc4c5c(cccc35)C(=O)N(N)C4=O)ccc21 | 95.4% |
| COc1ccc(C(=O)c2cc3c(N)c(C(=O)Nc4cccc(Cl)c4)sc3nc2C)cc1 | 10.5% |
| CN1C(=O)/C(=C/c2ccc(C(=O)Nc3ncc(Cc4ccccc4Cl)s3)cc2)SC1=S | 40.3% |
| COc1ccc(OC)c(/C=C/c2nc(SCc3ccccc3)n(-c3ccc(Cl)cc3)n2)c1 | 34.4% |

Reference: PubChem BioAssay (NCI)
